# Pol iota inh – DNA polymerase iota (human) inhibition; Potency, µM (series often up to 115 µM), actives largely listed as inhibitors; Pol iota fluorescent replication assay, 10 min; Q9UNA4; actives 1% (n = 390,000)
#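 Pol iota at 10 nM preincubated 15 min with compounds at room temperature; reaction started with fluorescent substrate, 50 nM final. Fluorescence read kinetically at 0 and 10 min; buffer-only wells as negative control.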
# FEN1 inh – blocks human flap endonuclease 1 | P39748 | Recombinant FEN1 flap cleavage, fluorescence, 15 min | Potency, µM (highest dose often 114 µM), actives largely listed as inhibitors | actives 0.35% (n = 390,000) | AID 588795; note: nearly all actives have a fitted effect of over 65% in size
#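 Concentration–response screening of FEN1 (10 nM): 15 min compound preincubation at room temperature, reaction started with 50 nM substrate and read at 0 and 15 min. Corrected, normalized data were fitted by a four-parameter Hill equation.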
# WRN helicase inh – WRN helicase (human) inhibition | Potency, µM (highest dose often 114 µM), actives largely listed as inhibitors | Q14191 | actives 0.46% (n = 360,000) | WRN helicase unwinding, fluorescent forked duplex, kinetic; note: nearly all actives have a fitted effect of over 55% in size
# Target sequence (Q14191 whole entry, looked up): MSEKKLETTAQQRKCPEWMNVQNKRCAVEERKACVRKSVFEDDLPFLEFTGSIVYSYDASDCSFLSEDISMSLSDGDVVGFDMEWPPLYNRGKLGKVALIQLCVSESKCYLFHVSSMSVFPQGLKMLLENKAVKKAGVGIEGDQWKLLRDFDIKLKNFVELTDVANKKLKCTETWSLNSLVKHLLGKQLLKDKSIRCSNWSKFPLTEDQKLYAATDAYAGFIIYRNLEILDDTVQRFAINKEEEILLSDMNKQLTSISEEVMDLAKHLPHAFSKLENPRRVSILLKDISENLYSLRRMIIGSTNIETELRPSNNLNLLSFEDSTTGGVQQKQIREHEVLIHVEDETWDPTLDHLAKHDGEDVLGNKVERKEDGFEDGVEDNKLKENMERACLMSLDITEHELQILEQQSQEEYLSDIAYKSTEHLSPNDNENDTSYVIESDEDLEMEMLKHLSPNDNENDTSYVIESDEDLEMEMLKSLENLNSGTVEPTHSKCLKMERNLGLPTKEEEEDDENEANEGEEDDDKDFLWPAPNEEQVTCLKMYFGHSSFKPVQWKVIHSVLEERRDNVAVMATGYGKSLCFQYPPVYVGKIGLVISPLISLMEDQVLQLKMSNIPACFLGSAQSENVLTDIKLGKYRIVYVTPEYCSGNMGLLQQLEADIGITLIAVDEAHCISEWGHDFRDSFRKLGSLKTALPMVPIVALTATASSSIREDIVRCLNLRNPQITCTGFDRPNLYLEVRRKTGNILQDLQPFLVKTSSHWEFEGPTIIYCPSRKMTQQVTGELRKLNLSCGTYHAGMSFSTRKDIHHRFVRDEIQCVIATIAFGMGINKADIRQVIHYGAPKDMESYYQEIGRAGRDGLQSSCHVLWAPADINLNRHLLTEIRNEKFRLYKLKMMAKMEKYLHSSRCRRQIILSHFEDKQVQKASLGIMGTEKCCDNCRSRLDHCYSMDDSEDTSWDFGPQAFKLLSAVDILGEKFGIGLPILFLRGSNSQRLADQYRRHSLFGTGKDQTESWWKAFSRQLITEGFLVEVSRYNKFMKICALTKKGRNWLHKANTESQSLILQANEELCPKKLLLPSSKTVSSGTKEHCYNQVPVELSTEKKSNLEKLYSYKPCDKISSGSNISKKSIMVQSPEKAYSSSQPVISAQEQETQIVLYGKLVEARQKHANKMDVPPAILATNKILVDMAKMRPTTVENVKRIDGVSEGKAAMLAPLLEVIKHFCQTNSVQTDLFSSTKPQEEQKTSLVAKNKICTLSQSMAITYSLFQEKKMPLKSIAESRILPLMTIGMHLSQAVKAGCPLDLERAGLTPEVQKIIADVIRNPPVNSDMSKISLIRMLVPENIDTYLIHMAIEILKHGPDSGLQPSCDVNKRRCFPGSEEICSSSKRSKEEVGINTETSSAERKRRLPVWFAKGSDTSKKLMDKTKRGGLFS
#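 Kinetic fluorescence helicase assay: unwinding of a quenched forked DNA duplex (100 nM final) with 2 mM ATP final raises red fluorescence (525/598 nm). Compounds sat 15 min at room temperature with 20 nM WRN beforehand.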
# POLK inh – DNA polymerase kappa (human) inhibition; purified Pol kappa, fluorescent DNA synthesis assay, 10 min; Potency, µM (top dose mostly 107 µM), most hits filed as inhibitors; actives 0.53% (n = 400,000); AID 588579
#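 Kinetic fluorescence screen: compound preincubated 15 min RT with 10 nM enzyme; 50 nM substrate (final) initiates; reads at 0/10 min.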
# POLH inh – inhibitors of human DNA polymerase eta | recombinant Pol eta, fluorescent DNA replication assay | Potency, µM (series often up to 114 µM), hits mostly inhibitors | actives 1.2% (n = 390,000) | AID 588591
#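 Fluorescent replication assay: 50 nM final substrate added after a 15 min room-temperature compound preincubation with 10 nM enzyme. Signal taken at 0 min and again at 10 min.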
# Pol beta inh – inhibitors of human DNA polymerase beta; P06746; Pol beta primer extension/strand displacement, fluorescence kinetic; Potency, µM (titrated, usually from 114 µM), actives largely listed as inhibitors; actives 1.3% (n = 340,000)
#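 Enzyme-only controls used 10 nM Pol beta; buffer lacking enzyme served as negative control. Compound preincubated 15 min, then 50 nM substrate added; 0 and 10 min reads at room temperature.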
# Hits are given with their value; – = inactive; ? = inconclusive; · = no result shown; ! = not active in a repeat; [ ] = remark or other dose. An excerpt weighted towards active compounds, which were near 2.4% of everything screened. Calls come from the whole dose curve; as a rule, active = well fitted curve in the direction sought with a large enough effect; inconclusive = small, poorly fitted or top-dose-only effect, or another doubt; inactive = no such curve, though single readings can be large; an effect the other way counts as inactive or inconclusive.
SMILES,Pol iota inh,FEN1 inh,WRN helicase inh,POLK inh,POLH inh,Pol beta inh
Cc1ccc(S(=O)(=O)N2CC=C(c3c(C)n(CC(=O)N4CCCC4)c4ccccc34)CC2)cc1C,79µM,–,·,–,–,–
COc1ccccc1/C=C/C=N/n1c(-c2n[nH]c3c2CCC3)n[nH]c1=S,–,–,–,–,?,7.94µM
CCCN(C(=O)Cc1c(C(=O)O)[nH]c2ccc(Cl)cc12)c1ccc(OCC)cc1,–,–,·,–,–,50.1µM
COc1ccc(S(=O)(=O)c2cc3cc(C(C)(C)C)cc(O)c3oc2=O)cc1,?,–,·,–,?,–
Cc1oc(C)c2c(=O)ccc3c(c12)OC(N)=C(C#N)C3c1ccc(F)cc1 (stereo unspecified),?,–,–,?,?,20µM
CCCCOc1cc(NCc2ccccc2)c2ncn(C(C)C)c2c1,?,–,–,–,–,·
CCOc1ccc(NC(=O)c2c(NCc3cccnc3)sc3c2CCC(C)C3)cc1 (stereo unspecified),–,–,·,–,–,–
O=C1c2cccc3c([N+](=O)[O-])ccc(c23)C(=O)N1O,–,3.16µM,–,–,2.82µM,?
COc1cc(/C=C2\SC(=O)N(c3ccccc3Cl)C2=O)cc([N+](=O)[O-])c1O,?,?,–[11.6 µM],–,56µM,89µM
COc1ccc(/C=N/NC(=O)c2ccc(=O)[nH]n2)cc1OC,100µM,–,–,?,?,7.9µM
O=C[C@@H]1CCCN1C(=O)[C@@H]1CCCN1C(=O)OCc1ccccc1,·,·,·,–[19.4 µM],·,·
O=C(NC(Cc1ccccc1)C(=O)O)/C(=C\c1ccco1)NC(=O)c1ccco1 (stereo unspecified),–,–,–,–,–,?
CCn1c(C)c(C2=CCN(S(=O)(=O)c3ccccc3)CC2)c2ccccc21,–,–,–,–,–,–
O=C(CCCCCCCC(=O)NNC(=O)Nc1ccccc1)NNC(=O)Nc1ccccc1,?,–,–,–,–,31.6µM
CC(=O)C1=C(c2ccc(Cl)cc2)N(C(C)=O)n2c(nnc2C2CCCCC2)S1,–,–,·,–,–,–
Cc1cccc(N2CCC(N3CCN(C4CCCCC4)C(CCO)C3)CC2)c1C (stereo unspecified),–,–,–,–,–,39.8µM
Cc1cccc(NC(=O)CC2SC(=O)N(c3ccccc3)C2=O)c1 (stereo unspecified),–,–,100µM,–,–,–
N#Cc1ccccc1NC(=O)C(=O)NCCc1csc2nc(-c3cccc(F)c3)nn12,–,–,·,–,–,–
COc1ccccc1NC(C)=O,?,–,–,–,–,–
Cc1cc(/C=C(\C#N)C(=O)NCC2CCCO2)c(C)n1-c1ccc(Cl)cc1 (stereo unspecified),–,–,–,–,–,–
COc1ccc(C(=O)c2ccc(O)cc2)c(O)c1O,·,·,·,2.24µM,·,·
NC(=O)c1c(NC(=O)CN2C(=O)NC(Cc3ccccc3)C2=O)sc2c1CCC2 (stereo unspecified),45µM,–,–,?,?,?
Cc1[nH]nc2c1C(c1ccc(F)cc1)C(C#N)=C(N)O2 (stereo unspecified),–,–,–,–,–,–
O=C(O)/C(=C\c1ccc(Cl)c([N+](=O)[O-])c1)c1ccc(S(=O)(=O)N2CCCCC2)s1,?,–,–[11.6 µM],–,79.4µM,?
Cc1cnc2c(c1SCC(=O)NCc1ccccc1Cl)c(=O)n(C)c(=O)n2C,–,–,·,–,–,–
SMILES,Pol iota inh,FEN1 inh,WRN helicase inh,POLK inh,POLH inh,Pol beta inh
Cc1ccnc(NS(=O)(=O)c2ccc(NC(=O)Cc3ccc(F)cc3)cc2)n1,–,–,–,–,–,–
CC1=C(C(=O)Nc2cccc(C(F)(F)F)c2)C(c2ccccn2)n2ncnc2N1 (stereo unspecified),–,–,·,–,–,–
O=C1Nc2ccccc2/C1=C/c1cnc(-c2ccccc2)[nH]1,?,–,?,–,–,22µM
COC(=O)/C(=C/Nc1ccc(O)cc1)[N+](=O)[O-],7.1µM,–,–,–,–,–
CC(=O)N1CCc2cc(S(=O)(=O)CCC(=O)NCc3ccc4c(c3)OCO4)ccc21,–,–,–,–,?,45µM
Cc1ccc(C)c(N2N=C(C(=O)NCCN3C(=O)S/C(=C\c4cccnc4)C3=O)CCC2=O)c1,50µM,–,–[11.6 µM],–,?,·
C=CCn1c(C)cc(C(=O)COC(=O)c2ccc3c(c2)NC(=O)CS3)c1C,?,–,–[11.6 µM],?,?,39.8µM
Cc1nc(-c2ccc(S(=O)(=O)Nc3ccc(C#N)cc3)cc2)co1,–,–,·,–,–,–
O=c1ccc2cc(O)c(O)cc2o1,?,–,–,3.5µM!,–,–
COc1ccc(OC)c(C(=O)COC(=O)CNC(=O)C2CCCCC2)c1,–,–,–,–,–,–
COc1ccc(C(=O)c2ccc(C)cc2)c(OC)c1OC,–,–,–,–,–,·
O=c1nc(SCc2c(F)cccc2Cl)nc(-c2ccc(Cl)cc2)[nH]1,–,–,–[11.6 µM],–,89.1µM,–
CCN(CC)c1ccc(NC(=O)c2c(C)nn(-c3ccc(F)cc3)c2-n2cccc2)c(C)c1,–,–,·,–,–,–
C/C(=N\NC(=O)Cc1cc(=O)[nH][nH]1)c1cccc([N+](=O)[O-])c1,7.1µM,–,–,–,–,–
CCOc1ccc(NC(=O)CSc2nc3c([nH]c4ccccc43)c(=O)n2-c2cc(C)cc(C)c2)cc1,–,–,·,–,–,–
O=S(=O)(c1ccccc1)c1nc(-c2ccco2)oc1SCc1ccc(F)cc1,–,–,·,–,–,–
CCOC1CCCC(n2cnc3c(=S)nc[nH]c32)O1 (stereo unspecified),?,–,–[11.6 µM],–,18µM,·
COc1ccc(OC)c(N=Nc2c(O)c3ccccc3[nH]c2=O)c1,?,?,–[11.6 µM],–,39.8µM,·
CN=c1sc2c(n1C)C(=O)c1ccccc1C2=O,?,–,–,–,79.4µM,·
CCOc1ccc(-c2ccc(/C=C3/C(=N)N4C=CSC4=NC3=O)o2)c([N+](=O)[O-])c1,–,–,–,–,?,–
Cc1oc2cc(O)ccc2c(=O)c1Oc1ccccc1,–,–,70.8µM,–,–,–
COc1ccc2c(c1)c(=O)oc1cc3oc(C)c(C)c3cc12,·,·,·,·,·,25µM
O=C(O)c1cccc(Nc2c3ccccc3nc3ccccc23)c1,–,–,–,–,–,–
Cc1ccc(-c2nc3s/c(=C\c4ccco4)c(=O)n3n2)cc1,25µM,–,–,–,89µM,28µM
COc1ccc(C(=O)COC(=O)/C=C/c2ccco2)cc1F,35.5µM,–,–,?,?,·
Oc1cc(NCCN2CCOCC2)cc2cccnc12,7.1µM,–,·,–,–,·
COc1cccc2c1Oc1ncccc1N(C(=O)CCC(=O)NCc1ccc(F)cc1)C2,–,–,–,–,–,–

# Bioassay records: PubChem BioAssay, National Center for Advancing Translational Sciences (NCATS)
